# D2 PAM-1 – Beta-Arrestin HTS for Positive Allosteric Modulators of the Human D2 Dopamine Receptor: Potentiators; D(2) dopamine receptor (Homo sapiens), P14416; DiscoveRx D2 beta-arrestin cells, luminescence, 90 min; 100% = 57 uM dopamine signal; potentiation, % (no concentration beside the values); hit rate 0.23% among 360,000; AID 624464, 2012; in the data active means potentiation above about 50%; inconclusive means mostly about 30% to 49%
# Target sequence (P14416 whole entry, looked up): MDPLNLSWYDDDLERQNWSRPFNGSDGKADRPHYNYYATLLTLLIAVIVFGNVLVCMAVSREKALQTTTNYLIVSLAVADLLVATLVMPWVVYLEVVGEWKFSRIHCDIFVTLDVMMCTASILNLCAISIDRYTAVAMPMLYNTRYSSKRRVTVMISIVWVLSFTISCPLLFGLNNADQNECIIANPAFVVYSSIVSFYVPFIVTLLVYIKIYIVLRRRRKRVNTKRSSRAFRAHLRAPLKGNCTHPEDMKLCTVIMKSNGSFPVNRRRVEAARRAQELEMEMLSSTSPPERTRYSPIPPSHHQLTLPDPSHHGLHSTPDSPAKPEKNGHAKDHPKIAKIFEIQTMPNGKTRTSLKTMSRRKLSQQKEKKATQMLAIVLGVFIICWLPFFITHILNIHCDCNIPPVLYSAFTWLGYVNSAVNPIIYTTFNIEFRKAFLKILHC
#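 PathHunter beta-arrestin assay in DiscoveRx D2 cells. Compounds were added with an EC20 of dopamine (50 nM final) for 90 min at 37 deg C. Luminescence was read 1 h after detection reagent, with 57 uM dopamine as the EC100 control.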
# D2 ag-1 – HTS Assay for Allosteric Agonists of the Human D2 Dopamine Receptor: Primary Screen for Agonists; activation, % at 2 µM; AID 485358, 2010; hit rate 0.53% among 340,000; HEK293 T-REx D2 cells, calcium flux agonist mode; D(2) dopamine receptor (Homo sapiens), P14416;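 active means activation over 3 SD above normal in the single-dose calcium agonist read, cut at about 30% in these data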; further: 0% is about no effect
#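 Calcium-flux readout, 1 cycle/sec over 180 s following compound pin transfer, in inducible HEK293 Trex D2 cells (force-coupled); dopamine controls included. Positive calcium responses during this window marked compounds as potential agonists.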
# D2 antagonist – HTS Assay for Allosteric Antagonists of the Human D2 Dopamine Receptor: Primary Screen for Antagonists; hit rate 2% among 340,000; HEK293 TREx D2 cells, calcium flux, dopamine EC80; D(2) dopamine receptor (Homo sapiens), P14416; inhibition, % at 10 µM; in the data active means inhibition above about 30%; inactive means below that, where a call was filed; further: 0% is about no effect
#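 Calcium mobilization kinetics were recorded at 1 s intervals in tetracycline-induced HEK293 T-REx D2 cells, first for 180 s after compound addition and then 180 s after EC80 dopamine.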
# D2 PAM-2 – HTS Assay for Positive Allosteric Modulators of the Human D2 Dopamine Receptor: Primary Screen for Potentiators; D(2) dopamine receptor (Homo sapiens), P14416; HEK293 T-REx D2, calcium flux, EC20 dopamine potentiation; potentiation, % at 10 µM; hit rate 0.34% among 340,000;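 active means potentiation over 3 SD above the plate norm, cut at about 30% in these data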; further: 0% is about no effect
#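 Calcium flux readout, no-wash dye, 1 read/s. Inducible HEK293 Trex D2 line, overnight 30 C. Compound alone 180 s (agonist flags), then EC20 dopamine, another 180 s to score potentiation.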
# D2 ag-2 – Beta-Arrestin HTS for Positive Allosteric Modulators of the Human D2 Dopamine Receptor: Agonists. activation, % (no concentration beside the values). DiscoveRx PathHunter D2 beta-arrestin, luminescence, 90 min; 100% = 57 uM dopamine signal. hit rate 0.084% among 360,000. D(2) dopamine receptor (Homo sapiens), P14416; in the data active means activation above about 40%; inconclusive means between about 15% and that limit
#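 Agonist mode: compounds alone added to overnight-plated D2 PathHunter cells for 90 min at 37 C, with 57 uM final dopamine (EC100) defining full response. Beta-arrestin recruitment detected by chemiluminescent reagent, read after 1 h at ambient temperature.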
# * hit, by the source's call; ? = inconclusive; · = no result shown. An excerpt weighted towards active compounds, which were near 2.4% of everything screened.
SMILES,D2 PAM-1,D2 ag-1,D2 antagonist,D2 PAM-2,D2 ag-2
COc1ccc(C)cc1S(=O)(=O)Nc1ccc(F)c(Cl)c1,28.3,0.2,32.0*,-1.0,-2.6
CCOC(=O)c1ccc(N2C(=O)CC(NC3CCN(C(=O)c4ccc(F)cc4)CC3)C2=O)cc1 (centres undefined),-13.0,0.2,-5.9,0.9,-2.0
Cc1nn(-c2ccccc2)c(-n2cccc2)c1C(=O)NCCc1ccc(Cl)cc1,·,-1.0,·,8.5,·
O=C1c2cccc3c(N4CCCCC4)ccc(c23)C(=O)N1c1ccccc1O,-8.4,35.7*,7.7,-4.6,-3.0
CCOc1cc(C2C(C(=O)OC)=C(C)N=C3SC(C)C(=O)N32)ccc1OC(C)=O (centres undefined),-14.5,-0.3,-1.5,4.4,-3.0
Cc1ccc(C)c(Cn2ncc3ccccc32)c1,-4.0,-1.0,-19.3,41.3*,-3.8
CCC1(c2ccccc2)C(=O)NCNC1=O,-3.0,1.8,33.1*,4.1,-4.2
Cc1cccnc1NC1CCCCC1,-13.1,1.0,-1.6,2.8,0.6
CCC(C)C(NC(N)=O)C(=O)NC1CCC(C)CC1 (centres undefined),·,2.3,32.9*,14.2,·
O=C(NC1CCN(Cc2ccccc2)CC1)c1ccc(Cn2c(=O)c3ccccc3n(Cc3ccc(F)cc3)c2=O)cc1,·,-0.5,·,-17.6,·
O=C(CSc1nc(C2CCCCC2)nc2ccccc12)NCc1ccco1,-2.5,-0.7,66.7*,-9.7,-3.0
COc1cccc(C(=O)C2CCCN(Cc3cccn3-c3cccnc3)C2)c1 (centres undefined),-11.3,0.2,-2.2,-19.5,0.7
COc1ccccc1CC(NC(C)=O)C(=O)N1CCN(C(=O)c2cccs2)CC1 (centres undefined),-7.4,7.2,-6.3,-10.2,-1.9
Cc1cc(=O)n(CCCO)c(O)c1C#N,?,0.7,2.8,-5.4,6.9
O=C(NC1CCN(Cc2ccccc2)CC1)c1cccc(Br)c1,-13.1,-0.1,98.3*,-26.3,-1.4
COc1ccc(C(=O)O/N=C(\N)Cc2ccc(Cl)c(Cl)c2)cc1OC,118.4*,0.4,-13.2,-4.9,?
O=C(NC1CCCC1)c1ccc2c(=O)n(Cc3ccccc3)c(SCc3cccc([N+](=O)[O-])c3)nc2c1,·,-0.9,·,-3.9,·
COc1ccccc1N1CCN(CC(=O)c2c(C)[nH]c3cc(C)ccc23)CC1,-13.8,-0.1,63.9*,-29.8,-3.4
CCCCSCCCNC(=O)CN1C(=O)COc2ccc(S(=O)(=O)N3CCCC3)cc21,·,-0.3,·,-0.8,·
Cc1ccc(F)c(S(=O)(=O)NC(=O)C2(C)CCN2C(=O)c2cccc3ccccc23)c1 (centres undefined),61.7*,·,·,·,?
COc1ccccc1NC(=O)C1CCCN(c2ncnc3onc(-c4ccc(F)cc4)c23)C1 (centres undefined),·,0.1,·,11.5,·
CN1CCN(C2=Nc3ccccc3Oc3ccc(Cl)cc32)CC1,-36.5,-1.1,91.0*,-31.2,-5.7
COc1ccc(Cl)cc1NC(=O)NCCn1c(=O)oc2ccc(C)cc21,·,-0.7,·,-26.1,·
COc1ccc2c(c1)CCc1sc(NC(=O)c3ccco3)nc1-2,4.0,-0.8,-2.2,30.2*,4.6
CCN1CCN(C(=O)c2cccc(OC3CCN(S(=O)(=O)N(C)C)CC3)c2)CC1,-12.0,0.9,2.2,36.0*,-6.5
CCc1ccccc1NC1Nc2cc(C)nn2S1 (centres undefined),-8.3,0.3,7.7,56.5*,-3.9
O=C(CN(c1ccccc1)S(=O)(=O)c1ccc(Cl)cc1)Nc1cccnc1,-10.9,0.5,33.8*,-33.4,-2.8
COc1ccc(C)cc1NC(=O)NCc1ccc2c(c1)CCN2C(=O)c1ccccc1,·,-0.8,·,-14.2,·
CCCCCn1c(Sc2ccccc2)nc2c1c(=O)[nH]c(=O)n2C,-6.7,-0.5,31.4*,5.3,-1.2

# Screening results deposited in PubChem by National Center for Advancing Translational Sciences (NCATS).
